Measured values reported in PubChem BioAssay AID651593 (National Center for Advancing Translational Sciences (NCATS), 2012).
Hit rate of the full screen: of about 1,100 compounds, about 860 (78%) were called active. About 19% were inconclusive and are not listed. Calls follow the shape of the dose curve; as a rule, active = well fitted activation curve with a large enough effect; inconclusive = small, poorly fitted or top-dose-only effect; inactive = flat fitted curve, though single readings scatter. The set was probably picked from earlier hits. The list shows a part of the results.

Assay: qHTS of Nrf2 Activators: Hit Validation in Primary Assay; also: nearly all actives have a fitted effect of over 70% in size
Conditions: Nrf2/ARE reporter cell assay, activation
Source text: Many diseases have some form of oxidative stress injury and ties to inflammation, causing a host of problems for the patient. The antioxidant response element (ARE) plays an important role in alleviating the harmful effects of oxidative stress. The antioxidant response element (ARE) is a transcriptional regulatory element involved in the activation of genes coding for a number of antioxidant proteins and detoxifying enzymes. These enzymes work in concert to protect tissues from oxidative insults and chemical toxicities in human hepatocytes and immune cells. The protective effects of ARE activation are primarily triggered through Nrf2 (NF-E2-related factor) binding to and activating AREs. It is known that Nrf2 controls the production of over 250 antioxidant and detoxification proteins (Hu et al., 2006), thereby protecting tissues by increasing cellular antioxidant content and suppressing inflammatory signaling pathways. The transcription factor Nrf2 is a central link between oxidative chemicals, such as phenolic antioxidants and electrophilic compounds, and the activation of ARE. Nrf2 levels are constitutively low as a consequence of its interaction with Keap1, which targets its degradation (Zipper and Mulcahy, 2002). Electrophiles react with key cysteine residues in Keap1, releasing Nrf2 and allowing its translocation to the nucleus. Once within the nucleus, Nrf2 complexes with coactivators such as p300, and binds to the AREs to induce gene transcription of cytoprotective enzymes, resulting in the prevention of toxicity. Activation of Nrf2 protects tissues by increasing cellular antioxidant content and suppressing inflammatory signaling pathways. Identifying novel and potent Nrf2 activators by using the AREc32 cell line to detect ARE activation by small molecules will lead to the identification and development of probes to study protective pathways in multiple tissues. These specific probes are essential to study the ARE pathway, and eventually to determine whether this pathway does activate genes that could protect against a host of diseases, including cardiovascular diseases, obesity, diabetes, Alzheimer's, and Parkinson's disease.
This project's aim is to identify novel and potent Nrf2 activators by using the AREc32 cell line to detect ARE activation by small molecules, which will lead to the identification and development of probes to study the ARE pathway.
NIH Chemical Genomics Center [NCGC]
NIH Molecular Libraries Probe Centers Network [MLPCN]
Assay Submitter (PI): Curtis Klaassen, University of Kansas Medical Center
Quantification of ARE activation after compound treatment was measured by the Steady-Glo Luciferase (R) assay system (Promega) in AREc32_fluc stable cells. The Steady-Glo reagent acts by cell lysis and generation of a luminescent signal proportional to ARE activation, through the luciferase reporter in the AREc32 stable cell line. AREc32_fluc cells were harvested from T225 flask and resuspended in phenol red free OPTI-MEM medium with 5% FBS. Then 5 microL of 200,000 cells/mL resuspended cells were dispensed into each well of white, solid bottom, 1536-well tissue culture-treated plates using a Multidrop Combi dispenser. After overnight culture at 37 degrees C with 5% CO2, a total of 23 nL of compounds at 5 selected concentrations from the MLSMR/Sytravon or positive control (40 uM stock of CDDO-IM and 2 mM of tBHQ) in DMSO was transferred to each well of the assay plate using a pintool (Kalypsys, San Diego, CA), and the plates were further incubated at 37 degrees C with 5% CO2 for 24 hours. After that, 2 microL of Steady Glo luminescent substrate mix (Promega) was added to each well. The plate was incubated at room temperature for 30 minutes. The plates were measured on a ViewLux plate reader (PerkinElmer) with clear filter.
Potency is read from the fitted curve at half-maximal effect.

SMILES | Potency
O=c1[nH]c(=S)[nH]c(O)c1N=Nc1ccc(S(=O)(=O)N2CCc3ccccc32)cc1 | 16.4 µM (active)
CCn1c(=O)oc2cc(NC(=O)CCl)ccc21 | 4.61 µM (active)
O=C1c2ccccc2-c2cc3ccccc3cc21 | 4.61 µM (active)
Clc1ccccc1Nc1ncnc(-n2cccc2)n1 | 2.59 µM (active)
Cn1c(O)c(N=Nc2ccc(S(=O)(=O)N3CCOCC3)cc2)c(=O)n(C)c1=O | 18.4 µM (active)
Cc1cccc(C(=O)Nc2nnc(SCC(=O)NCc3ccco3)s2)c1 | 8.2 µM (active)
Clc1cccc(/C=N\Nc2nccs2)c1 | 2.91 µM (active)
Fc1cccc(F)c1-c1nc(-c2ccc(Cl)cc2)no1 | 3.66 µM (active)
COc1ccc(Sc2cnn(-c3ccccc3)c(=O)c2Cl)cc1 | 4.61 µM (active)
O=C(/C=C/c1ccccc1)c1c(O)n(CCc2ccccc2)c(=O)[nH]c1=O | 3.66 µM (active)
Cn1c(=O)oc2cc(NC(=O)CCl)ccc21 | 4.61 µM (active)
Cc1cc(SCC(=O)N/N=C/c2ccco2)nc2ccccc12 | 11.6 µM (active)
O=C(O)c1ccc([N+](=O)[O-])c([N+](=O)[O-])c1 | 5.17 µM (active)
O=C(Nc1ccc(Cl)c(Cl)c1)c1ccco1 | 4.61 µM (active)
CCCCn1c(O)c(C(=O)/C=C/c2ccc3c(c2)OCO3)c(=O)[nH]c1=O | 9.2 µM (active)
